Here are results for nine compounds from PubChem BioAssay (NCI).

The nature of assay [1]: NCI Yeast Anticancer Drug Screen. Data for the rad50 strain (AID 155).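 Note: 0% = growth of vehicle-only cultures of the same strain.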 Particulars: S. cerevisiae rad50 strain growth inhibition, stronger effect = higher value. The essentials: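 Cells are treated with compound, grown, and their growth is then scored against vehicle-only cultures of the same repair-deficient yeast strain.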
A short description of assay [2]: NCI Yeast Anticancer Drug Screen. Data for the mec2-1 strain (AID 157). The note with it: S. cerevisiae mec2-1 strain, stronger effect = higher value. The essentials: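 Growth inhibition is read against vehicle-treated controls after compound exposure of the mec2-1 yeast strain, which is defective in DNA damage repair or cell cycle control.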
Assay [3] in a line: NCI Yeast Anticancer Drug Screen. Data for the sgs1 mgt1 strain (AID 161).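 Note: 0% = growth of cultures given vehicle only.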 The note with it: S. cerevisiae sgs1 mgt1 strain, stronger effect = higher value. The essentials: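 Yeast cells carrying a defined DNA-repair defect were exposed to test compounds. Growth inhibition was measured relative to vehicle-treated controls.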
Assay [4] in a line: NCI Yeast Anticancer Drug Screen. Data for the cln2 rad14 strain (AID 165).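 Note: 0% = growth equal to vehicle treated cultures.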 Particulars: S. cerevisiae cln2 rad14 strain, stronger effect = higher value. Put shortly: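 Growth inhibition, relative to vehicle-treated controls, is the read-out. The test organism is a yeast strain with defined genetic alterations, cln2 rad14.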
Assay [5] is described as follows: NCI Yeast Anticancer Drug Screen. Data for the bub3 strain (AID 167). The note with it: S. cerevisiae bub3 mutant strain, stronger effect = higher value. Put shortly:
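Part of a panel of yeast mutants defective in DNA damage repair or cell cycle regulation. Each strain is grown with compound, and inhibition is calculated relative to solvent-treated cultures.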

The nature of assay [6]: NCI Yeast Anticancer Drug Screen. Data for the mlh1 rad18 strain (AID 175). The note with it: S. cerevisiae mlh1 rad18 strain growth inhibition, stronger effect = higher value. The essentials:
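Cells of a genetically altered yeast strain, deficient in DNA damage repair, were treated with compound. Their growth was then compared with that of vehicle-treated cultures to give inhibition.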

The mark [7] stands for this setting: at 5.0 µM (retest, dose inferred, filed as 0.5).
[8] abbreviates: at 50.0 µM (retest, dose inferred, filed as 5.0).

Compounds without any hit were thinned out: in the full panel of roughly 79,000, 15% have a hit. Unmarked numbers belong to inactive results. The source made the active and inactive calls. Cut-off read from the data, not from the text of the source: active = growth inhibition above about 70%; inactive = the rest.

On to `CCCCCCCCCCCCCCSC(=NCC)NCC`, for which the growth inhibition in assay [1] (setting [7]) was 99% (active); in assay [1] (setting [8]) it was 99% (active); in assay [1] (at 50.0 µM), 99.2% (active); in assay [2] (setting [7]), 100% (active); in assay [2] (setting [8]), 100% (active); in assay [2] (at 50.0 µM), 99.5% (active). The growth inhibition in assay [3] (setting [7]) is 100% (active); in assay [3] (setting [8]) it was 100% (active); in assay [3] (at 50.0 µM), 99.2% (active); in assay [4] (setting [7]) it was 99% (active); in assay [4] (setting [8]), 99% (active); in assay [4] (at 50.0 µM), 97.4% (active). In addition, the growth inhibition in assay [5] (setting [7]) is 99% (active); in assay [5] (setting [8]), 99% (active); in assay [5] (at 50.0 µM), 99.3% (active); in assay [6] (setting [7]) it was 99% (active); in assay [6] (setting [8]), 99% (active); in assay [6] (at 50.0 µM) it was 99% (active).
Turning to `O=C1O/C(=C\c2ccccc2)c2ccccc21`, the growth inhibition in assay [1] (setting [7]) is 3%; in assay [1] (setting [8]), 66%; in assay [1] (at 50.0 µM) it was 46.5%; in assay [2] (setting [7]) it was -41%; in assay [2] (setting [8]), 20%; in assay [2] (at 50.0 µM), 37.1%. Also, the growth inhibition in assay [3] (setting [7]) is 1%; in assay [3] (setting [8]) it was 47%; in assay [3] (at 50.0 µM) it was 47.6%; in assay [4] (setting [7]), -4%; in assay [4] (setting [8]) it was -1%; in assay [4] (at 50.0 µM), 1.8%. Also, the growth inhibition in assay [5] (setting [7]) is 40%; in assay [5] (setting [8]), 63%; in assay [5] (at 50.0 µM) it was 54.5%; in assay [6] (setting [7]) it was 2%; in assay [6] (setting [8]), 50%; in assay [6] (at 50.0 µM), 68.3%.
In the case of `COC(=O)CCC(C)C1CCC2C3CCC4CC(SC(=N)N)CCC4(C)C3CC(O)C12C` (configuration not stated), the growth inhibition in assay [1] (setting [7]) was 95% (active); in assay [1] (setting [8]), 99% (active); in assay [1] (at 50.0 µM) it was 99.1% (active); in assay [2] (setting [7]) it was 23%; in assay [2] (setting [8]), 99% (active); in assay [2] (at 50.0 µM), 99.7% (active). The growth inhibition in assay [3] (setting [7]) is 98% (active); in assay [3] (setting [8]), 99% (active); in assay [3] (at 50.0 µM) it was 99.7% (active); in assay [4] (setting [7]), 63%; in assay [4] (setting [8]), 99% (active); in assay [4] (at 50.0 µM) it was 99.2% (active). Besides, the growth inhibition in assay [5] (setting [7]) is 99% (active); in assay [5] (setting [8]), 99% (active); in assay [5] (at 50.0 µM) it was 99.3% (active); in assay [6] (setting [7]) it was 84% (active); in assay [6] (setting [8]), 99% (active); in assay [6] (at 50.0 µM) it was 99.4% (active).
With `COc1cc(-c2nn3c(=O)n(-c4ccc(Cl)cc4)c(=O)nc3s2)cc(OC)c1OC`, the growth inhibition in assay [1] (setting [7]) was 6%; in assay [1] (setting [8]) it was -2%; in assay [1] (at 50.0 µM), 30.8%; in assay [2] (setting [7]), 0%; in assay [2] (setting [8]) it was 18%; in assay [2] (at 50.0 µM) it was -0.6%. The growth inhibition is 1% in assay [3] (setting [7]); 4% in assay [3] (setting [8]); 20.9% in assay [3] (at 50.0 µM); 7% in assay [4] (setting [7]); -7% in assay [4] (setting [8]); 24% in assay [4] (at 50.0 µM). The growth inhibition is 1% in assay [5] (setting [7]); 17% in assay [5] (setting [8]); 3.3% in assay [5] (at 50.0 µM); -2% in assay [6] (setting [7]); 3% in assay [6] (setting [8]); 2.35% in assay [6] (at 50.0 µM).
Take `CC1=NN(c2nc(N)nc(NS(=O)(=O)c3cc(C)c(Cl)cc3S)n2)C(C)(C)C1`: the growth inhibition in assay [1] (setting [7]) was 29%; in assay [1] (setting [8]), 13%; in assay [1] (at 50.0 µM), 9.1%; in assay [2] (setting [7]), -1%; in assay [2] (setting [8]), -12%; in assay [2] (at 50.0 µM), -9.55%. Further, the growth inhibition in assay [3] (setting [7]) was -2%; in assay [3] (setting [8]), 9%; in assay [3] (at 50.0 µM), 35.9%; in assay [4] (setting [7]), 4%; in assay [4] (setting [8]), 10%; in assay [4] (at 50.0 µM), 46.2%. Further, the growth inhibition in assay [5] (setting [7]) is 11%; in assay [5] (setting [8]), -17%; in assay [5] (at 50.0 µM), 9.85%; in assay [6] (setting [7]) it was -3%; in assay [6] (setting [8]), 4%; in assay [6] (at 50.0 µM), 20%.
`COc1ccc(C2COc3c(ccc(O)c3O)C2)cc1OC` (configuration not stated): the growth inhibition in assay [1] (setting [7]) was -14%; in assay [1] (setting [8]) it was 28%; in assay [1] (at 50.0 µM), 25.2%; in assay [2] (setting [7]), 1%; in assay [2] (setting [8]), 55%; in assay [2] (at 50.0 µM), 43.6%. The growth inhibition in assay [3] (setting [7]) is -3%; in assay [3] (setting [8]) it was 66%; in assay [3] (at 50.0 µM), 40.1%; in assay [4] (setting [7]) it was 0%; in assay [4] (setting [8]), 41%; in assay [4] (at 50.0 µM), 55.7%. The growth inhibition was 0% in assay [5] (setting [7]); 26% in assay [5] (setting [8]); 32.9% in assay [5] (at 50.0 µM); 0% in assay [6] (setting [7]); 74% (active) in assay [6] (setting [8]); 40.2% in assay [6] (at 50.0 µM).
For `OC12C3C4CC5C(C4[C@@H]1Br)C2[C@@](O)(c1c(F)c(F)c(F)c(F)c1F)C53` (some centres not stated), the growth inhibition in assay [1] (setting [7]) is 8%; in assay [1] (setting [8]), 21%; in assay [1] (at 50.0 µM), 27.2%; in assay [2] (setting [7]) it was 3%; in assay [2] (setting [8]), 8%; in assay [2] (at 50.0 µM), 11.6%. The growth inhibition in assay [3] (setting [7]) is 3%; in assay [3] (setting [8]), 3%; in assay [3] (at 50.0 µM) it was 27.6%; in assay [4] (setting [7]), 3%; in assay [4] (setting [8]), 12%; in assay [4] (at 50.0 µM), 22.2%. The growth inhibition in assay [5] (setting [7]) was 8%; in assay [5] (setting [8]), 54%; in assay [5] (at 50.0 µM) it was 79.3% (active); in assay [6] (setting [7]), 8%; in assay [6] (setting [8]) it was 35%; in assay [6] (at 50.0 µM) it was 73.7% (active).
For `O=C(COc1ccc(Cl)c(Cl)c1)Nc1ccc[n+](Cc2ccc(Cl)c(Cl)c2)c1`, the growth inhibition in assay [1] (setting [7]) is -15%; in assay [1] (setting [8]), 99% (active); in assay [1] (at 50.0 µM) it was 99.6% (active); in assay [2] (setting [7]), 1%; in assay [2] (setting [8]) it was 100% (active); in assay [2] (at 50.0 µM), 99.5% (active). The growth inhibition is 13% in assay [3] (setting [7]); 99% (active) in assay [3] (setting [8]); 99.5% (active) in assay [3] (at 50.0 µM); 2% in assay [4] (setting [7]); 99% (active) in assay [4] (setting [8]); 99.2% (active) in assay [4] (at 50.0 µM). The growth inhibition in assay [5] (setting [7]) is 2%; in assay [5] (setting [8]), 99% (active); in assay [5] (at 50.0 µM), 99.3% (active); in assay [6] (setting [7]), 39%; in assay [6] (setting [8]), 99% (active); in assay [6] (at 50.0 µM), 98.8% (active).
Consider `C/C(=C/C(=O)N1c2ccccc2CC1c1c[nH]c2ccccc12)C(=O)O` (configuration not stated), for which the growth inhibition in assay [1] (setting [7]) is -1%; in assay [1] (setting [8]), 39%; in assay [1] (at 50.0 µM), 62.1%; in assay [2] (setting [7]) it was -8%; in assay [2] (setting [8]), 5%; in assay [2] (at 50.0 µM), -2.65%. The growth inhibition is -3% in assay [3] (setting [7]); 33% in assay [3] (setting [8]); 46.9% in assay [3] (at 50.0 µM); -79% in assay [4] (setting [7]); 8% in assay [4] (setting [8]); -0.65% in assay [4] (at 50.0 µM). In addition, the growth inhibition in assay [5] (setting [7]) was -4%; in assay [5] (setting [8]), 20%; in assay [5] (at 50.0 µM), 17.1%; in assay [6] (setting [7]), -2%; in assay [6] (setting [8]), 15%; in assay [6] (at 50.0 µM), 40.9%.
